31 compounds from the supplement of paper PMC6609913 can be followed below.

Structures can show the parent of a compound that is named as a salt. ± gives the standard deviation of the averaged measurements. Over roughly 1,300 compounds, “normalised cell viability” has its median near 1; the lowest 2% begin near 0.14. The list comes from a sample in which the lowest values are over-represented; it also holds similar structures and randomly drawn compounds.

This experiment concerns V-C8 (BRCA2-deficient hamster cells). Briefly: normalised cell viability (fraction of plate median); higher = more viable cells (less toxic). The following applies: 5 µM. The essentials: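 Hamster V-C8 cells lacking BRCA2 and V-C8 cells with BRCA2 restored were seeded in 96-well plates. Library drugs (10 mM DMSO stocks) were added 24 h later at 5 μM in 100 μl medium, next to DMSO control wells, for 3 days (screen 1) or 6 days (screen 2). Cell viability was read by resazurin assay, median-plate normalised (modified robust per cent of sample), and triplicate wells were averaged.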

Take `Cc1ccccc1N1C(=O)c2cc(S(N)(=O)=O)c(Cl)cc2NC1C` (configuration not stated) [Metolazone]: the normalised cell viability was 1.11 ± 0.073 (treatment time: 3 days) and 1.06 ± 0.07 (treatment time: 6 days).

Consider `CC(=O)Nc1ccc(CC(=O)O)cc1` [Actarit], for which the normalised cell viability by setting is: (treatment time: 3 days) 1.05 ± 0.015; (treatment time: 6 days) 1.03 ± 0.038.

Turning to `O=C1c2c(O)cccc2Cc2cccc(O)c21` [Anthralin], the normalised cell viability reads like this: (treatment time: 3 days) 1.03 ± 0.019; (treatment time: 6 days) 1.003 ± 0.0083.

Turning to `CC(C)(C(=O)O)c1ccc(C(O)CCCN2CCC(C(O)(c3ccccc3)c3ccccc3)CC2)cc1` (configuration not stated) [Fexofenadine HCl], the normalised cell viability is, setting by setting: (treatment time: 3 days) 1.09 ± 0.02; (treatment time: 6 days) 1.04 ± 0.046.

In turn, `CN(C)CCN1C(=O)c2ccccc2N(C)c2ccccc21` [Dibenzepine hydrochloride] had a normalised cell viability (treatment time: 3 days) of 0.191 ± 0.011 and a normalised cell viability (treatment time: 6 days) of 0.215 ± 0.0073.

Regarding `O=C(CCCCCCC(=O)Nc1ccccc1)NO` [Vorinostat], the normalised cell viability (treatment time: 3 days) stood at 0.14 ± 0.012 and the normalised cell viability (treatment time: 6 days) turned out to be 0.168 ± 0.012.

Regarding `Cc1oncc1C(=O)Nc1ccc(C(F)(F)F)cc1` [Leflunomide], the normalised cell viability is, setting by setting: (treatment time: 3 days) 0.904 ± 0.065; (treatment time: 6 days) 0.959 ± 0.043.

Take `COc1ccc(CN2CCN(C(c3ccc(F)cc3)c3ccc(F)cc3)CC2)c(OC)c1OC` [Lomerizine hydrochloride]: the normalised cell viability turned out to be 0.881 ± 0.042 (treatment time: 3 days) and 0.799 ± 0.035 (treatment time: 6 days).

On to `CC(=O)N1CCN(c2ccc(OCC3COC(Cn4ccnc4)(c4ccc(Cl)cc4Cl)O3)cc2)CC1` (configuration not stated) [Ketoconazole], for which the normalised cell viability runs as follows: (treatment time: 3 days) 0.8 ± 0.022; (treatment time: 6 days) 0.898 ± 0.028.

On to `CC1(C)[C@@H](OC(=O)CCC(=O)O)CC[C@]2(C)[C@H]3C(=O)C=C4[C@@H]5C[C@@](C)(C(=O)O)CC[C@]5(C)CC[C@@]4(C)[C@]3(C)CC[C@@H]12` [Carbenoxolone disodium salt], for which the normalised cell viability reads like this: (treatment time: 3 days) 1 ± 0.041; (treatment time: 6 days) 1.15 ± 0.26.

For `OC(CCCN1CCCCC1)(c1ccccc1)c1ccccc1` [Diphenidol hydrochloride], the normalised cell viability runs as follows: (treatment time: 3 days) 1.06 ± 0.037; (treatment time: 6 days) 1.05 ± 0.031.

As to `CN(C)CCOC(c1ccccc1)c1ccccc1.Cn1c(=O)c2[nH]c(Cl)nc2n(C)c1=O` [Dimenhydrinate], the normalised cell viability is 1.08 ± 0.086 (treatment time: 3 days) and 1.04 ± 0.024 (treatment time: 6 days).

Turning to `COC(=O)Nc1nc2ccc(SC(C)C)cc2[nH]1` [Methiazole], the normalised cell viability runs as follows: (treatment time: 3 days) 0.214 ± 0.0082; (treatment time: 6 days) 0.221 ± 0.025.

With `Nc1nc(=O)c2c([nH]1)NC[C@@H](CNc1ccc(C(=O)N[C@@H](CCC(=O)O)C(=O)O)cc1)N2C=O` [Folinic acid calcium salt], the normalised cell viability is, setting by setting: (treatment time: 3 days) 1.05 ± 0.036; (treatment time: 6 days) 1.11 ± 0.06.

In the case of `NCc1ccccc1CC(=O)N[C@@H]1C(=O)N2C(C(=O)O)=C(CSc3nnnn3CC(=O)O)CS[C@H]12` [Ceforanide], the normalised cell viability (treatment time: 3 days) amounted to 1.02 ± 0.073 and the normalised cell viability (treatment time: 6 days) turned out to be 1.21 ± 0.22.

For `CN(C)CCOc1ccc(/C(=C(/CCCl)c2ccccc2)c2ccccc2)cc1` [Toremifene], the normalised cell viability runs as follows: (treatment time: 3 days) 0.716 ± 0.067; (treatment time: 6 days) 0.875 ± 0.052.

For `NC(=O)c1cnccn1` [Pyrazinamide], the normalised cell viability reads like this: (treatment time: 3 days) 1.12 ± 0.057; (treatment time: 6 days) 1.05 ± 0.071.

Turning to `CC(C)(C)NC[C@H](O)c1ccc(O)c(CO)c1` [Levalbuterol hydrochloride], the normalised cell viability is, setting by setting: (treatment time: 3 days) 1.03 ± 0.049; (treatment time: 6 days) 0.99 ± 0.13.

In the case of `Clc1ccc(CCC(Cn2ccnc2)Sc2c(Cl)cccc2Cl)cc1` (configuration not stated) [Butoconazole nitrate], the normalised cell viability amounted to 0.839 ± 0.015 (treatment time: 3 days) and 0.801 ± 0.028 (treatment time: 6 days).

As for `OC[C@H]1O[C@@H](Oc2ccc(O)cc2)[C@H](O)[C@@H](O)[C@@H]1O` [Arbutin], the normalised cell viability runs as follows: (treatment time: 3 days) 1.05 ± 0.026; (treatment time: 6 days) 1.03 ± 0.058.

For `CCCNC(C)(C)COC(=O)c1ccccc1` [Meprylcaine hydrochloride], the normalised cell viability by setting is: (treatment time: 3 days) 1 ± 0.042; (treatment time: 6 days) 1.25 ± 0.47.

Take `Nc1nc(=O)[nH]cc1F` [Flucytosine]: the normalised cell viability reads like this: (treatment time: 3 days) 1.06 ± 0.02; (treatment time: 6 days) 0.987 ± 0.025.

Take `CCSc1ccc2c(c1)N(CCCN1CCN(C)CC1)c1ccccc1S2` [Thiethylperazine dimalate]: the normalised cell viability was 0.932 ± 0.029 (treatment time: 3 days) and 1.1 ± 0.35 (treatment time: 6 days).

Consider `C=CC[N@@+]12CC[C@@]34c5ccccc5N5/C=C6/[C@H]7C[C@H]8[C@@]9(CC[N@@+]8(CC=C)C/C7=C/CO)c7ccccc7N(/C=C(/[C@@H](C[C@@H]31)/C(=C\CO)C2)[C@H]54)[C@@H]69` [Alcuronium chloride], for which the normalised cell viability is 0.939 ± 0.13 (treatment time: 3 days) and 1.03 ± 0.079 (treatment time: 6 days).

Consider `CCCC(=O)Nc1ncnc2c1ncn2[C@@H]1O[C@@H]2COP(=O)(O)O[C@H]2[C@H]1OC(=O)CCC` [Bucladesine sodium salt], for which the normalised cell viability reads like this: (treatment time: 3 days) 0.995 ± 0.021; (treatment time: 6 days) 1.04 ± 0.014.

Take `COCC1=C(C(=O)OC(C)OC(=O)OC(C)C)N2C(=O)[C@@H](NC(=O)/C(=N\OC)c3csc(N)n3)[C@H]2SC1` (some centres not stated) [Cefpodoxime proxetil]: the normalised cell viability (treatment time: 3 days) stood at 1.18 ± 0.025 and the normalised cell viability (treatment time: 6 days) stood at 1.06 ± 0.086.

Regarding `CC(=O)OC[C@H]1O[C@@H]([S-])[C@H](OC(C)=O)[C@@H](OC(C)=O)[C@@H]1OC(C)=O.CCP(CC)CC.[Au+]` [Auranofin], the normalised cell viability by setting is: (treatment time: 3 days) 0.117 ± 0.0046; (treatment time: 6 days) 0.141 ± 0.0027.

In the case of `CN[C@@H]1[C@@H](O[C@H]2O[C@H](CO)[C@@H](N)[C@H](O)[C@H]2O)OC2C[C@@H](N)[C@@H](O[C@H]3[C@H](O)[C@@H](O)[C@H](N)C[C@@H]3N)OC2[C@@H]1O` (some centres not stated) [Apramycin], the normalised cell viability was 0.995 ± 0.057 (treatment time: 3 days) and 1.03 ± 0.019 (treatment time: 6 days).

As to `O=C1c2cccc(O)c2C(=O)c2c(O)cccc21` [1,8-Dihydroxyanthraquinone], the normalised cell viability stood at 0.838 ± 0.065 (treatment time: 3 days) and 0.78 ± 0.021 (treatment time: 6 days).

Take `CC1=C(C(=O)O)N2C(=O)[C@@H](NC(=O)[C@H](N)c3ccccc3)[C@H]2SC1` [Cephalexin monohydrate]: the normalised cell viability runs as follows: (treatment time: 3 days) 1.25 ± 0.026; (treatment time: 6 days) 1.09 ± 0.1.

Regarding `NNc1nncc2ccccc12` [Hydralazine hydrochloride], the normalised cell viability was determined as 0.9847 ± 0.0028 (treatment time: 3 days) and 1.03 ± 0.027 (treatment time: 6 days).
